PDI inh: inhibitors of human PDI, primary screen, biochemical, turbidity, single point, plate reader; PDI insulin aggregation turbidity, A650, 90 min; AID 588391, 2011; Protein disulfide-isomerase (Homo sapiens), P07237; 350,000 tested, 0.052% active; inhibition, % at 10 µM;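 active = mean inhibition across replicates of 30% or more, whatever share of single replicates reach that level; inconclusive = mean inhibition below 30% while every single replicate reaches 30%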
Efflux pump mplx: inhibitors of Candida efflux pumps in yeast, primary screen, S. cerevisiae, Nile Red, multiplex; S. cerevisiae Candida pump triplex; inhibition, % at 10 µM; 330,000 tested, 0.44% active;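 active = plate passing quality check with inhibition over a set limit, or well fluorescence over plate mean plus 4 SD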;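 also: Nile Red retained in pooled yeast measured as flow cytometry median fluorescence; 0% = buffer negative control and 100% = Enniatin B positive control; higher means more Nile Red kept so more efflux inhibition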
Rtt109 Vps75: inhibitors of C. albicans Rtt109/Vps75 HAT, primary screen, biochemical, ThioGlo CoA-SH fluorescence, plate reader; inhibition, % at 34.9 µM; purified Rtt109/Vps75, 4 h; 330,000 tested, 0.16% active;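 active = inhibition of at least 50% in every replicate; inconclusive = best replicate reaches 50% inhibition but some replicates fall short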
Target sequence (Q5AAJ8 whole entry, looked up): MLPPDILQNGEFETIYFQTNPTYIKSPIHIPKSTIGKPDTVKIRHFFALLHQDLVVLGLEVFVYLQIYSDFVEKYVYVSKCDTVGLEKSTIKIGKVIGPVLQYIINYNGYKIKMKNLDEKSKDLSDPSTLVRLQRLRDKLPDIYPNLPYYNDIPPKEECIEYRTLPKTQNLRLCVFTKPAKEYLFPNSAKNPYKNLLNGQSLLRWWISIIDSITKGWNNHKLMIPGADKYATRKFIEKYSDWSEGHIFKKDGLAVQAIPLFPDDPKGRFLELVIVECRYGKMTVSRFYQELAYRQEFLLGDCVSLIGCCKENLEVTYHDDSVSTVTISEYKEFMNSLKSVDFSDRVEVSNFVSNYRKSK
ERp5 inh: inhibitors of ERp5-driven insulin aggregation, primary screen, biochemical, turbidity, absorbance 650 nm, single point; Protein disulfide-isomerase A6 (Homo sapiens), Q15084; 90 min; inhibition, % at 9.99 µM; 350,000 tested, 0.05% active; AID 651711, 2012;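 active = mean replicate inhibition above about 25%, with every replicate also reaching it, limit read from the data, passing the limit was not always enough; inconclusive = only one of those two criteria met; inactive = neither criterion met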
PvdQ acylase: P. aeruginosa PvdQ acylase inhibitors, primary screen, biochemical, fluorescence, plate reader and imaging, single point; PvdQ acylase [Pseudomonas aeruginosa LESB58]; 340,000 tested, 0.063% active; purified PvdQ acylase; inhibition, % at 10 µM; in the data active = inhibition above about 30%, passing the limit was not always enough; inconclusive = no clear call, values can overlap the other calls;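 also: 0% = vehicle neutral wells and 100% = reference inhibitor wells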
Cmpd fluor yeast: flagged as fluorescent in efflux inhibitor counter-screen; shares compounds with Efflux pump mplx; S. cerevisiae AD/pABC3, compound fluorescence, flow cytometry; fluorescence ratio to DMSO, % at 10 µM; 1,700 tested, 4% active; AID 588517;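 active = fluorescence ratio to DMSO above its plate's cutoff, the plate mean ratio plus 5 SD, cut at about 210% in these data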;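 also: unstained yeast with no Nile Red so the signal is compound autofluorescence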
Mdr1 pump inh: inhibitors of Candida albicans Mdr1 efflux, confirmation, flow cytometry, singleplex, Cherry Pick1 set; shares compounds with Efflux pump mplx; S. cerevisiae AD/CaMDR1, Nile Red efflux; inhibition, % at 10 µM; 1,700 tested, 1% active; AID 588518, 2011; in the data active = inhibition above about 26%;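 also: 0% = DMSO vehicle and 100% = reference inhibitor; higher means more Nile Red retained so more efflux inhibition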
Cdr2 pump inh: inhibitors of Candida albicans Cdr2 efflux pump, confirmation, S. cerevisiae AD/CaCDR2, flow cytometry, cherry pick 1, singleplex | Nile Red retention ratio vs DMSO, % at 10 µM | 1,700 tested, 4% active | Nile Red retention | shares compounds with Efflux pump mplx; in the data active = Nile Red retention ratio vs DMSO above about 190%;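 also: higher ratio means more blocking of Cdr2 efflux of the dye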
CaCdr1 efflux inh: inhibitors of Candida albicans Cdr1 efflux pump, confirmation, S. cerevisiae AD/CaCDR1, flow cytometry, cherry pick 1, singleplex. shares compounds with Efflux pump mplx. Nile Red efflux. inhibition, % at 10 µM. 1,700 tested, 1% active. AID 588522, 2011;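 active = inhibition above the screen-wide mean plus twice its standard deviation, cut at about 32% in these data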
An asterisk follows results filed as active; u = inconclusive; x = no result shown. The list is not random: actives were taken first. Their share in the collection is about 0.54%.

SMILES	PDI inh	Efflux pump mplx	Rtt109 Vps75	ERp5 inh	PvdQ acylase	Cmpd fluor yeast	Mdr1 pump inh	Cdr2 pump inh	CaCdr1 efflux inh
CCC(=O)N1CCC2(CC1)CN(Cc1ccccn1)[C@H](CO)c1[nH]c3cc(OC)ccc3c12	x	x	x	-5	x	x	x	x	x
COc1ccccc1C#Cc1ccc2c(c1)[C@H]1[C@H](CCN1S(=O)(=O)c1cccc(C)c1)[C@@H](CO)N2	x	x	x	-1	x	x	x	x	x
COc1ccc(NC(=O)N(C)C[C@@H]2OCCCC[C@@H](C)Oc3ccc(NC(=O)Nc4c(C)noc4C)cc3C(=O)N([C@@H](C)CO)C[C@H]2C)cc1	x	x	x	10	x	x	x	x	x
C/C(=N\NC(=O)c1nnn(-c2nonc2N)c1CSc1ccccc1)c1ccc2c(c1)OCO2	-12	1.0*	3	-12	-9	105	0	119	0
Oc1[nH]c2ccccc2c1/C=N/N1CCCCC1	3	6.7*	2	x	-1	102	0	98	0
O=C1CC(c2ccc(O)cc2)Oc2cc(O)cc(O)c21 (stereo not given)	-2	0	-8	-3	-11	x	x	x	x
COc1cc(CNC(C)(C)CO)cc(Br)c1OCc1ccc(Cl)cc1	9	6.4*	16	x	-6	104	0	108	0
O=[N+]([O-])c1cccc(-c2nc3ccccc3s/c2=N/O)c1	0	0.7*	5	6	-34	116	0	116	0
COc1cc(/C=C2/SC(=S)N(Cc3ccccc3)C2=O)cc(Cl)c1O	-23	1	-3	2	9	x	x	x	x
C/C=C/c1ccc([C@H]2[C@H](CO)N(C(=O)c3cnccn3)C23CN(C(=O)C2CC2)C3)cc1	x	x	x	-3	x	x	x	x	x
O=S(=O)(NCCc1cn2ccccc2n1)c1ccc(F)c(C(F)(F)F)c1	x	0.5*	-6	6	-14	102	0	116	0
CS(=O)(=O)c1ccc(Cl)c(NC(=O)c2cccc(Br)c2)c1	-1	5.8*	-8	x	5	100	0	90	0
CCOC(=O)c1c(NC(=O)COC(=O)c2ccncc2)sc(C)c1C	-4	0.5*	-2	3	-5	95	0	101	0
CO[C@H]1CN(C)C(=O)c2ccc(NC(=O)Nc3c(C)noc3C)cc2OC[C@H](C)N(C)C[C@H]1C	x	x	x	11	x	x	x	x	x
CCOc1ccc(S(=O)(=O)NCCC(=O)Nc2ccncc2)cc1	7	0	-5	5	-6	x	x	x	x
O=C(NC(=S)Nc1ccc2[nH]c(=O)[nH]c2c1)c1ccccc1F	-38	0	-3	1	-4	105	0	93	0
O=C(COc1cccc2c1CCN(Cc1ccccc1F)C2=O)N1CCCCC1	-1	0	5	3	-10	x	x	x	x
C(=C\c1nccc2c1[nH]c1ccccc12)/c1ccccc1	-2	0	x	4	-62	x	x	x	x
Cc1cc(C)c2c(N)c(C(=O)NN3CC(=O)N(c4ccccc4F)CC3=O)sc2n1	0	0.8*	-265	x	-14	94	0	91	0
